Records with an inconclusive call do not appear. The source made the active and inactive calls. The calls were made as follows: active = hit-call score of the fitted dose curve at least 0.9, where 1 is the maximum; inconclusive = response in the unintended direction; inactive = score below 0.9.

Sequence of human Adenosine A1 Receptor (AdoRA1), ADORA1 (gene 134) (P30542 whole entry, looked up): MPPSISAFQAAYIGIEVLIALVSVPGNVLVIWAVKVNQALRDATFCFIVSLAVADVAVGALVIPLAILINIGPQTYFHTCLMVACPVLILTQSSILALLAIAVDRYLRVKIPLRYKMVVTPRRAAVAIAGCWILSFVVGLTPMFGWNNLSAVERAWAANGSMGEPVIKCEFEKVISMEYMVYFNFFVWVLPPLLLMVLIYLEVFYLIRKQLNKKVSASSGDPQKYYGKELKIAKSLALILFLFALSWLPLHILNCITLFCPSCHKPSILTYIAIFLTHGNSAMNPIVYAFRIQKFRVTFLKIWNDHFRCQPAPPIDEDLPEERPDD

This assay addresses human Adenosine A1 Receptor (AdoRA1), ADORA1 (gene 134) (UniProt P30542). The assay is described as follows: NVS_GPCR_hAdoRA1: NovaScreen (NVS) G Protein-Coupled Receptor Assay for human Adenosine A1 Receptor (AdoRA1) (AID 2283254). How it is done:
NVS_GPCR_hAdoRA1 is a biochemical, single-readout assay that uses extracted gene-proteins from Human cortical membranes in a tissue-based cell-free assay. Measurements were taken 1 hour after chemical dosing in a 96-well plate.NVS_GPCR_hAdoRA1 is one of one assay component(s) measured or calculated from the NVS_GPCR_hAdoRA1 assay. It is designed to make measurements of radioligand binding, a form of binding reporter, as detected with scintillation counting signals by Filter-based radiodetection technology.Data from the assay component NVS_GPCR_hAdoRA1 was analyzed into 1 assay endpoint. This assay endpoint, NVS_GPCR_hAdoRA1, was analyzed in the positive analysis fitting direction relative to DMSO as the negative control and baseline of activity. Using a type of binding reporter, loss-of-signal activity can be used to understand changes in the binding as they relate to the gene ADORA1. Furthermore, this assay endpoint can be referred to as a primary readout, because the performed assay has only produced 1 assay endpoint. To generalize the intended target to other relatable targets, this assay endpoint is annotated to the gpcr intended target family, where the subfamily is rhodopsin-like receptor.
Binding assays used specific radioligands (tritiated, iodinated) with non-radioactive competitive displacement ligands in agonist or antagonist protocols (as indicated) and various reference compounds and inhibitors to titrate specific binding to receptors and transporters. Most enzyme assays (CYPs, kinases, phosphatases, proteases, HDACs) used recombinant protein and specific substrates (fluorescence mostly, some colorimetric and radioactive) and inhibitors, followed by a biochemical separation of substrate and product. All assays for the biochemical HTS were initially run in duplicate at a single concentration (10 uM for CYP450 assays and 25 uM for all others). […] Each assay was run with positive and negative controls, and concurrent controls on every plate. The follow-up (secondary) screen tested active chemical-pairs in concentration series, as well as a few additional assays not tested in the primary screen, some selected negative inactives, and several cases re-run in the concentration series for confirmatory purposes.
For `O=S(=O)(O)c1ccc(N=Nc2c(O)ccc3cc(S(=O)(=O)O)ccc23)cc1`, the result was inactive. On to `C=CCc1cc(S(=O)(=O)c2ccc(O)c(CC=C)c2)ccc1O`, for which the AC50 is 3.19 µM (active). With `c1ccc(C(O[C@@H]2CCCN(CCc3ccc4c(c3)OCO4)C2)c2ccccc2)cc1`, the AC50 was 20.7 µM (active). Consider `CCn1nc(C)c2c1C(=O)NCC(c1ccc(O)cc1)=N2`, for which the outcome was inactive. With `COCc1nnc(-c2ccc[n+]([O-])c2)n1-c1c(Cl)c(Cl)cc2[nH]c(=O)c(=O)[nH]c12`, the AC50 is 32.2 µM (active).

As to `NC(=O)N1c2ccccc2C=Cc2ccccc21`, the AC50 is 7.33 µM (active). On to `CCCCCCCCCC`, for which the molecule was called inactive. With `CCCOc1ccc(S(=O)(=O)N2CCN(CC)CC2)cc1-c1nc2c(CC)n(Cc3ccccn3)nc2c(=O)[nH]1`, the AC50 was 6.54 µM (active).

Regarding `CC(C)C(=O)Nc1ccc([N+](=O)[O-])c(C(F)(F)F)c1`, the molecule was classed as inactive. Still for that read-out and setting: the same measure for `Cc1nccn1-c1ccc(Sc2cccc(C3(C(N)=O)CCOCC3)c2)cc1`: “inactive”.

(Values after PubChem BioAssay (EPA / NIEHS).)
